# Laboratory results published in PubChem BioAssay (EPA / NIEHS).
# Records with an inconclusive call do not appear. Calls of active or inactive are those of the source. Rule for the calls: active = hit-call score of the fitted dose curve at least 0.9, where 1 is the maximum; inconclusive = response in the unintended direction; inactive = score below 0.9.
# Molecular target: Retinoic acid receptor RXR-alpha (Homo sapiens) (UniProt P19793)
# Assay: ATG_RXRa_TRANS: Attagene TRANS-FACTORIAL HepG2 Assay for human Retinoid X Receptor alpha (RXRa) (AID 2283012)
# Method: ATG_TRANS is a cell-based, multiplexed-readout assay that uses HepG2, a human liver cell line, with measurements taken at 24 hours after chemical dosing in a 24-well plate.ATG_RXRa_TRANS is one of 30 assay component(s) measured or calculated from the ATG_TRANS assay. It is designed to make measurements of mRNA induction, a form of inducible reporter, as detected with fluorescence intensity signals by Reverse transcription polymerase chain reaction (RT-PCR) and Capillary electrophoresis technology.Data from the assay component ATG_RXRa_TRANS was analyzed into 1 assay endpoint. This assay endpoint, ATG_RXRa_TRANS, was analyzed in the positive analysis fitting direction relative to DMSO as the negative control and baseline of activity. Using a type of inducible reporter, measures of mRNA for gain-of-signal activity can be used to understand the reporter gene at the transcription factor-level as they relate to the gene RXRA. Furthermore, this assay endpoint can be referred to as a primary readout, because this assay has produced multiple assay endpoints where this one serves a reporter gene function. To generalize the intended target to other relatable targets, this assay endpoint is annotated to the nuclear receptor intended target family, where the subfamily is non-steroidal.
# Human liver HepG2 cells are transiently transfected with multiple reporter transcription units (MRTUs) in 6-well plates using FuGene 6 reagent (Roche; 3 ml FuGene/1 mg DNA). The MRTU constructs are regulated by a cis-regulating element (promoter). […] A major difference between the CIS and TRANS system is that in CIS activities of endogenous TFs are measured, whereas the TRANS assay evaluates changes in activities of exogenous, chimeric NR-Gal4 proteins. […] At the end of 24 hour incubation, total RNA was isolated using TriZol reagent (Invitrogen). The isolated RNA is then reverse-transcribed using oligo(dT) primer and Mo-MLV reverse transcriptase (Invitrogen) with DNAse I (Ambion) treatment for 30 min. The one-tenth of the produced cDNA was amplified by PCR using Taq DNA polymerase (Invitrogen) and two reporter sequence-specific primers. The PCR products were fluorescently labeled by primer extension with 6-arboxyfluorescein (6-FAM) 5'-labeled reporter sequence-specific primer (2 min at 95 C, 20 s at 68 C and 10 min at 72 C) and these products were digested with 5U of HpaI (New England Biolabs) for 2h at 37 C. The fragments were purified using Qiaquick PCR columns (Qiagen), analyzed on an ABI 3130xL genetic analyzer (Applied Biosystems) with peak positions identified by using a set of X-rhodamine (ROX)-labeled MapMarker1000 molecular weight standards (BioVentures). The raw capillary electrophoresis data was processed using Attagraph software (Attagene).
# Sequence of Retinoic acid receptor RXR-alpha (Homo sapiens) (P19793 whole entry, looked up): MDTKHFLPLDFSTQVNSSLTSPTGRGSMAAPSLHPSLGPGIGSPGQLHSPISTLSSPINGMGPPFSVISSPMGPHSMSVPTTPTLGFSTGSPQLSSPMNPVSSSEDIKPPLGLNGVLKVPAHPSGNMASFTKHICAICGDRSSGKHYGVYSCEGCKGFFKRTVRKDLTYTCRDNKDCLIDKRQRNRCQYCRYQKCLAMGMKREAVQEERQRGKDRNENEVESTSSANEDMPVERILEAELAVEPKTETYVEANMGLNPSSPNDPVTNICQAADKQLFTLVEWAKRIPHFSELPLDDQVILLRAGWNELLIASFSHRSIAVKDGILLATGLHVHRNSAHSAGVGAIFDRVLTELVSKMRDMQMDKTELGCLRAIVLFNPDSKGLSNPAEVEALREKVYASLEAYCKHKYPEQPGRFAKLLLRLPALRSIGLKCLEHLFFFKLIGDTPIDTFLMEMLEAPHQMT
Structure (SMILES),outcome,AC50
CC[C@H](NC(=O)c1cc(F)ccc1NS(=O)(=O)c1cccc2cccnc12)c1ccccc1,inactive,–
CCCCCc1ccc(N)cc1,inactive,–
Cc1cc(F)ccc1-c1cc(N2CC[C@@H](O)[C@H]2CO)ncc1N(C)C(=O)C(C)(C)c1cc(C(F)(F)F)cc(C(F)(F)F)c1,inactive,–
O=C(O)Cc1cc(I)c(Oc2ccc(O)c(I)c2)c(I)c1,inactive,–
Oc1ccccc1,inactive,–
NC(=O)c1nc(-c2cccc(-c3cc(F)ccc3OCC(F)(F)C(F)(F)F)c2)n[nH]1,inactive,–
C[C@]12CC[C@@H]3c4ccc(O)cc4CC[C@H]3[C@@H]1CCC2=O,inactive,–
CN(C[C@@H](CC[N+]12CCC(C3CCCCC3)(CC1)CC2)c1ccc(Cl)c(Cl)c1)C(=O)c1cc(C(F)(F)F)cc(C(F)(F)F)c1,inactive,–
O=CCCCC=O,inactive,–
CCCCCCCC[Si](OCC)(OCC)OCC,inactive,–
O=c1c(-c2ccc(O)cc2)coc2cc(O)cc(O)c12,inactive,–
CCCCCCCCCC(=O)O,inactive,–
O=C1CCC(C2CCCCC2)CC1,inactive,–
O=C(Nc1ccc(Cl)cc1)Nc1ccc(Cl)c(Cl)c1,inactive,–
Clc1ccccc1C(c1ccccc1)(c1ccccc1)n1ccnc1,inactive,–
O=C(O)Cn1c(=O)n(Cc2ccc(Br)cc2F)c(=O)c2ccc(Cl)cc21,inactive,–
CCCCCCCCN(C)CCCCCCCC,inactive,–
CCCCCCCCOC(=O)c1cc(O)c(O)c(O)c1,inactive,–
CC(C)(c1cc(Br)c(O)c(Br)c1)c1cc(Br)c(O)c(Br)c1,inactive,–
Cc1ccc2oc(CN(Cc3ccccc3)C(=O)Nc3c(F)cc(F)cc3F)c(-c3ccc(Cl)cc3)c2c1,inactive,–

Structure (SMILES),outcome,AC50
CCO[Si](CCCNC(N)=O)(OCC)OCC,inactive,–
CCCCCCCCCCCCO,inactive,–
OC12N=C(c3ccccc3)SC1Cc1cc(Cl)ccc12 (stereo not given),inactive,–
Cc1cccc2ccccc12,inactive,–
OCCO,inactive,–
CCCCCCCCOc1ccc(C(=O)c2ccccc2)c(O)c1,inactive,–
c1ccc(C[n+]2cccc3ccccc32)cc1,inactive,–
CCCCOC(=O)c1ccc(O)cc1,inactive,–
Cc1cn([C@H]2C[C@H](N=[N+]=[N-])[C@@H](CO)O2)c(=O)[nH]c1=O,inactive,–
Cc1ncc(CO)c(CO)c1O,inactive,–
CC(C)(C)c1cc(/C=C2\SC(N)=NC2=O)cc(C(C)(C)C)c1O,inactive,–
CC(C)(O)c1ccc(CNC(=O)c2cccnc2Oc2ccc3nonc3c2)cc1,inactive,–
C[C@]12CC[C@@H]3c4ccc(O)cc4CC[C@H]3[C@@H]1CC[C@H]2O,inactive,–
CCN(Cc1cccc(S(=O)(=O)O)c1)c1ccc(C(=C2C=CC(=[N+](CC)Cc3cccc(S(=O)(=O)O)c3)C=C2)c2ccccc2S(=O)(=O)[O-])cc1,inactive,–
CC(O)CC(C)(C)O (stereo not given),inactive,–
CCCCCCCCCCCC[N+](C)(C)C,inactive,–
NCc1cccc(C2CCN(C(=O)c3ccc(C#Cc4ccccc4F)o3)CC2)c1,inactive,–
CC/C(=C(/CC)c1ccc(O)cc1)c1ccc(O)cc1,inactive,–
CCCCCCCCCCCO,–,179 µM (active)
COc1cc(C(=O)NC2CCN(C)CC2)ccc1Nc1ncc2c(n1)N(C1CCCC1)CC(F)(F)C(=O)N2C,inactive,–
